This is an account of results in PubChem BioAssay (NCATS).

SMILES strings stand for the structures.

A short description of one assay: qHTS drug screen for cell cycle checkpoint inhibitors in PARPi-resistant BRCA-mutant ovarian cancer cell lines. (AID 1963452). Conditions: PEO1/OlaR viability, CellTiter-Glo luminescence, 96 h; measured here: PEO1 parental Z-AUC; stronger effect = lower value. In short, it runs like this: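 PEO1, PEO4 and PEO1/OlaR ovarian cancer cells, 600 per well, exposed 96 h at 37C to a dilution series. Viability read by CellTiter-Glo luminescence, normalized to DMSO and empty wells; activity summarized as Z-AUC.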
(In general: Quantitative high-throughput screening tests each substance at several concentrations.)
Consider `Cn1c(=O)c(Oc2ccc(F)cc2F)cc2cnc(NC3CCOCC3)nc21`, for which the Z-AUC is 1.1.

Regarding `CN(C)N=Nc1nc[nH]c1C(N)=O`, the Z-AUC was found to be 0.491.

On to `Cc1c(C(=O)Nc2ccc(N3C[C@@H](C)O[C@@H](C)C3)nc2)cccc1-c1ccc(OC(F)(F)F)cc1`, for which the Z-AUC was found to be 1.06.

As to `CN(C)c1ccccc1CN1CCCN(Cc2ccccc2N(C)C)C1c1ccncc1`, the Z-AUC is 0.0487.

The assay is the same for the next values; noted with them: PEO1/OlaR viability, CellTiter-Glo luminescence, 96 h; measured here: PEO4 Z-AUC; stronger effect = lower value.
For `Cc1ccc(NC(=O)c2cccc(N(C)C)c2)cc1NC(=O)c1ccc(O)cc1`, the Z-AUC was determined as 0.905.

On to `O=C(O)CCNc1cc(N2CCc3ccccc3CC2)nc(-c2ccccn2)n1`, for which the Z-AUC came to 0.175.

Turning to `CC(=O)NCCC(=O)N[C@@H](CCC(N)=O)C(=O)N[C@@H](CO)C(=O)N[C@@H](CCC(N)=O)C(=O)N[C@@H](CCC(N)=O)C(=O)N[C@H](C(=O)N[C@@H](Cc1ccccc1)C(=O)N[C@]1(C)CCCCCCC=CCCC[C@@](C)(C(=O)N[C@@H](CCC(N)=O)C(=O)N[C@@H](CC(N)=O)C(N)=O)NC(=O)[C@H](CC(C)C)NC(=O)[C@H](CC(C)C)NC(=O)[C@@H](CCCNC(=N)N)NC(=O)[C@H](Cc2c[nH]c3ccccc23)NC(=O)[C@H](CC(C)C)NC(=O)[C@H](CC(N)=O)NC1=O)[C@H](C)O`, the Z-AUC was -0.428.

Take `CC1CCN(c2cc(N3CCN(C)CC3)ccc2NC(=O)c2cc(C#N)c[nH]2)CC1`: the Z-AUC stood at 0.801.

Regarding `CNC(=O)c1cc(Oc2ccc(NC(=O)Nc3ccc(Cl)c(C(F)(F)F)c3)c(F)c2)ccn1`, the Z-AUC was 0.496.

Turning to `Cc1ccccc1C(=O)c1ccc(Nc2ccc(Br)cc2N)cc1Cl`, the Z-AUC came to 0.429.

`Cc1cc(-c2ncc(CC(=O)Nc3ccc(-c4cnccn4)cn3)cc2C)ccn1`: the Z-AUC was -0.646.

On to `O=C(CO)N1CCC(c2[nH]nc(-c3ccc(Cl)cc3)c2-c2ccncn2)CC1`, for which the Z-AUC came out at 0.147.

With `COc1ccc(Cn2ccc3ccc(C(=O)NO)cc32)cc1`, the Z-AUC was determined as 1.

As to `CC1=C(CC(=O)O)c2cc(F)ccc2C1=Cc1ccc(S(C)=O)cc1` (stereo unspecified), the Z-AUC came to 0.523.

As for `CCc1cccc(CC)c1NC(=O)N1Cc2[nH]nc(NC(=O)c3ccc(N4CCN(C)CC4)cc3)c2C1`, the Z-AUC is -0.125.

Consider `Cn1cc(-c2ccc3nnc(Sc4ccc5ncccc5c4)n3n2)cn1`, for which the Z-AUC amounted to 1.9.

Consider `CCCC1OC2C[C@@H]3[C@H]4CCC5=CC(=O)C=C[C@]5(C)[C@H]4C(O)C[C@]3(C)[C@]2(C(=O)CO)O1` (stereo partly specified), for which the Z-AUC was -0.396.

For `CC[C@H](CC#N)OC(=O)N[C@@H](C)c1cccc(NC(=O)Nc2ccc(-c3cnco3)c(OC)c2)c1`, the Z-AUC is -0.852.

`Cc1ccccc1-n1c(Cn2nc(-c3cccc(O)c3)c3c(N)ncnc32)nc2cccc(C)c2c1=O`: the Z-AUC was -0.912.

With `NS(=O)(=O)c1ccc(Nc2nc(OCC3CCCCC3)c3[nH]cnc3n2)cc1`, the Z-AUC is -1.12.

Consider `c1ccc(-c2oc3ncnc(NC[C@@H]4CCCO4)c3c2-c2ccccc2)cc1`, for which the Z-AUC was -1.2.

Regarding `CN[C@@H](C)[C@H]1[C@H](O)C[C@@]2(C)[C@@H]3CC[C@H]4C(C)(C)[C@@H](NC)CC[C@@]45C[C@@]35CC[C@]12C`, the Z-AUC came to 0.673.

`CCn1c(-c2nonc2N)nc2cncc(CNC3CCNCC3)c21`: the Z-AUC is 0.661.

In the case of `NC(=O)c1ccc(N(C(N)=O)c2c(F)cccc2F)nc1-c1ccc(F)cc1F`, the Z-AUC amounted to 0.295.

For the compound `C[C@]12CC[C@@H]3c4ccc(O)cc4CC[C@H]3[C@H]1[C@@H](O)[C@@H](O)[C@H]2O`, the Z-AUC is 0.542.

For the compound `COc1cc2ncn(-c3cc(OCc4ccccc4S(C)(=O)=O)c(C#N)s3)c2cc1OC`, the Z-AUC came to 0.362.

In the case of `CN1CCc2c(n(Cc3ccc(C(=O)NO)cc3)c3ccccc23)C1`, the Z-AUC was found to be 0.628.

As for `Clc1ccc(C2(c3ccc(-c4cn[nH]c4)cc3)CCNCC2)cc1`, the Z-AUC turned out to be 0.0319.

As to `CC[C@H](C)n1cc(C)c2c(C(=O)NCc3c(C)cc(C)[nH]c3=O)cc(-c3ccc(N4CCNCC4)nc3)cc21`, the Z-AUC was found to be 1.72.

Regarding `COC1CCC(C(=O)c2ccc3nc4c(cc3c2)CCCO4)CC1` (stereo unspecified), the Z-AUC was 0.0226.

Turning to `CCCCc1ccc(NS(=O)(=O)c2ccc(C)c(C(=O)N3CCN(c4cccc(C)c4C)CC3)c2)cc1`, the Z-AUC worked out at 1.44.

With `COc1cccc(OC)c1-c1cc(C(=O)NC2(C(=O)O)C3CC4CC(C3)CC2C4)nn1-c1ccnc2cc(Cl)ccc12` (stereo unspecified), the Z-AUC came to 1.12.

For the compound `COc1cc(Nc2nc3ccccc3nc2NS(=O)(=O)c2ccc(NC(=O)c3ccc(C)c(OC)c3)cc2)cc(OC)c1`, the Z-AUC was -0.582.

`CNC(=O)[C@H](Cc1ccccc1)NC(=O)[C@H](CC(C)C)[C@H](CSc1cccs1)C(=O)NO`: the Z-AUC worked out at 0.653.

Regarding `COC(=O)[C@H](c1ccccc1Cl)N1CCc2sccc2C1`, the Z-AUC was found to be 0.952.

With `Cn1c(=O)c(Oc2ccc(F)cc2F)cc2cnc(NC3CCOCC3)nc21`, the Z-AUC came to 1.01.
